Molecules are shown by their SMILES. The campaign covered roughly 310,000 compounds. About 14,000 (4.5%) showed an effect of 50% or more. The effect is printed as a negative number. Shown is part of a subset that was picked to be rich in strong results.

From PMC4336329 (PLoS ONE, 2015) come the findings set out here.
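Also: peak tail current of the secondary pulse compared with the same well before compound.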

This experiment deals with human ether-à-go-go-related gene (hERG) potassium channel (human, UniProt Q12809). The experiment in a line: primary screen, population patch clamp on CHO cells stably expressing hERG; higher = less effect of the substance.
Chain of human ether-à-go-go-related gene (hERG) potassium channel (Q12809 whole entry, looked up): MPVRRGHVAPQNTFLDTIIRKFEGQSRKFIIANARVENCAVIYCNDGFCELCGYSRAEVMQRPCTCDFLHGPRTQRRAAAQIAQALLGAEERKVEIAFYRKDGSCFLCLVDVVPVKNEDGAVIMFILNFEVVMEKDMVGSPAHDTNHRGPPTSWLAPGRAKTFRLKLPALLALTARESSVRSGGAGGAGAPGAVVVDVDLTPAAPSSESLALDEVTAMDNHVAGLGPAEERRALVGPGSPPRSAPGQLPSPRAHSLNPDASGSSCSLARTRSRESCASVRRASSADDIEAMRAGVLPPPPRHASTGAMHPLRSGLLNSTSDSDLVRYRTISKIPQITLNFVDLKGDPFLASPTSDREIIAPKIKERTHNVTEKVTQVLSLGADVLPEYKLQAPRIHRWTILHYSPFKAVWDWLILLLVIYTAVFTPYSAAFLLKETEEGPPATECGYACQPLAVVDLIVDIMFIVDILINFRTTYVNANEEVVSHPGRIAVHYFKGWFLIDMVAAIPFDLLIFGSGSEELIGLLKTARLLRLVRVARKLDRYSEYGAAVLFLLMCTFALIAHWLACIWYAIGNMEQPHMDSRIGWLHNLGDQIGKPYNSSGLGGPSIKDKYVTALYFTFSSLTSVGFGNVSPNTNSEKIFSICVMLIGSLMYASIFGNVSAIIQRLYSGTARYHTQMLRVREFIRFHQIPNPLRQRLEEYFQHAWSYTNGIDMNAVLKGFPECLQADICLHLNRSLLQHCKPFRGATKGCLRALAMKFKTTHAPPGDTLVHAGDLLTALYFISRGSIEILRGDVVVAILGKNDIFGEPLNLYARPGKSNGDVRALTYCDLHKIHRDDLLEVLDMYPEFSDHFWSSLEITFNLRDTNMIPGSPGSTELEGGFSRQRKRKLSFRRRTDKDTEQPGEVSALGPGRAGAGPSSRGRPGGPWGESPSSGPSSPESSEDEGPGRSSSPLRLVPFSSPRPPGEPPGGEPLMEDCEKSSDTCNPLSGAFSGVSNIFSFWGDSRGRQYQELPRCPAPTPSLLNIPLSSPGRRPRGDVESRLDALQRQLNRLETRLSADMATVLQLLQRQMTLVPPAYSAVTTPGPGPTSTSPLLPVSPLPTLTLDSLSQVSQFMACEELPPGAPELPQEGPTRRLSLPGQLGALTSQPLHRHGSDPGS
As to `CN(Cc1cccs1)c1ncnc2sccc12`, the “hERG current change (%, negative = inhibition) at 10uM” value is -28.8%.
For `CC(=O)c1c(C(C)=O)c(C)n(C(c2ccccc2)c2ccccc2)c1C` the value was -9.83%; for `Cc1ccc(OC(C)C(=O)Nc2ccccc2C(=O)N2CCN(C)CC2)cc1` (stereo not shown), -5.11%; for `CCC1CCCCN1CCCNC(=O)c1ccc2nc(N3CCC(C)CC3)sc2c1` (stereo not shown), -64.5%.
To `CCN1CCCC1CN(Cc1cc2ccc(C)cc2[nH]c1=O)C(=S)Nc1ccccc1OC` (stereo not shown) belongs 46.7%; to `Cn1c(CCN2CCOCC2)nc2cc(NC(=O)COc3ccc(Cl)cc3)ccc21`, -55.4%; to `O=C1OCCN/C1=C\C(=O)c1ccc(Cl)cc1`, 14.5%.
On to `N#Cc1ccsc1NC(=O)C1CCN(C(=O)c2ccc(F)cc2)CC1`, for which the “hERG current change (%, negative = inhibition) at 10uM” value is given as -45.7%.
To `Cc1ccc(Cn2nc(C)c(NC(=O)CCCn3nc([N+](=O)[O-])c(Cl)c3C)c2C)cc1` belongs -50.7%.
Take `CCC(=O)N1CCc2cc(S(=O)(=O)N3CCCCCC3)ccc21`: the “hERG current change (%, negative = inhibition) at 10uM” value is on record as 12.6%.
To `CC(=O)Nc1ccc(NC(=O)Nc2ccccc2)cc1` belongs 10.5%; to `CCOc1ccccc1NC(=O)C1CCCN1C(=O)c1cccs1` (stereo not shown), 7.83%; to `Cc1nn(Cc2ccccc2)c(C)c1NC(=O)CCCn1nc([N+](=O)[O-])c(Cl)c1C`, -43%.
In the case of `CCn1cc(CN2CCCC(CO)(Cc3ccc(F)cc3)C2)c2ccccc21` (stereo not shown), the “hERG current change (%, negative = inhibition) at 10uM” value turned out to be -32%.
With `CCOC(=O)N1CCN(C(=O)c2cc3c(s2)-c2ccc(Cl)cc2S(=O)(=O)C3)CC1`, the “hERG current change (%, negative = inhibition) at 10uM” value is listed as -66.5%.
For `COc1ccc(NC(=O)CSc2nc3c([nH]c4ccccc43)c(=O)n2C)c(OC)c1` the value was 19%; for `O=C(CN1C(=O)NC2(CCCC2)C1=O)N1CCN(C(=O)c2ccco2)CC1`, 4.41%.
To `O=C(O)c1ccc(N/N=C/c2ccc(-c3ccc(Cl)cc3Cl)o2)cc1` belongs 10.7%.
For `CCCc1cc(C(=O)N2CCCC(N3CCN(c4ccc(F)cc4)CC3)C2)no1` (stereo not shown) the value was -73%; for `COc1ccc(CN2CCCC(C(=O)N3CCCCC3)C2)cc1OC.O=C(O)C(=O)O` (stereo not shown), -25.5%; for `CC(C)Cn1c(N)c(C(=O)COC(=O)c2ccc(O)cc2)c(=O)n(C)c1=O`, -10.6%.
In the case of `CC1(C)C(c2cccs2)=[N+]([O-])C2(CCCCC/C2=N\O)N1O` (stereo not shown), the “hERG current change (%, negative = inhibition) at 10uM” value came out at 18.5%.
`CCOc1ccc(-c2c(C)n([O-])c3c([n+]2=O)CCCCC3)cc1`: the “hERG current change (%, negative = inhibition) at 10uM” value is 17.4%.
As for `Cn1nccc1C(=O)NC1CCN(Cc2ccccc2)CC1`, the “hERG current change (%, negative = inhibition) at 10uM” value is recorded as -14.4%.
As for `CC(C)N(Cc1cnn(C)c1)Cc1nc(-c2ccc(Cl)cc2)no1`, the “hERG current change (%, negative = inhibition) at 10uM” value is recorded as 3.63%.
In the case of `Cl.O=C(CCN1CCc2ccccc2CC1)c1ccc2c(c1)OCCO2`, the “hERG current change (%, negative = inhibition) at 10uM” value is given as -60.6%.
Consider `COc1ccccc1N1CCN(C(=O)CSc2nc3ccccc3nc2N2CCCCC2)CC1`, for which the “hERG current change (%, negative = inhibition) at 10uM” value worked out at 19%.
On to `CCNc1ccc(C(=O)O)cc1N`, for which the “hERG current change (%, negative = inhibition) at 10uM” value is listed as 9.77%.
As to `CC(C)(C)c1ccc(C(=O)N2CCN(S(=O)(=O)c3ccc(Br)s3)CC2)cc1`, the “hERG current change (%, negative = inhibition) at 10uM” value is 1.21%.
For `CCN(CC)CCNC(=O)c1cc(-c2ccc(Br)s2)nc2ccccc12` the value was -9.2%; for `COc1ccc(CNC(=O)CCCn2ncn3c(cc4occc43)c2=O)cc1`, -22.4%; for `Cc1ccc(C(=O)NCCCn2ccnc2)cc1[N+](=O)[O-]`, 4.53%.
For `Cc1ccc(-c2cnco2)cc1` the value was 11.9%; for `COc1ccc(Cc2nc(C(=O)Nc3ccc(Cl)cc3)cs2)cc1`, -42.8%.
As to `CCCNC(=O)NCc1ccc(N2CCCC2=O)cc1`, the “hERG current change (%, negative = inhibition) at 10uM” value was 8.43%.
For `COc1ccccc1NS(=O)(=O)c1ccc(-c2cc(C)no2)s1` the value was -69.5%.
To `CS(=O)(=O)c1nc(S(=O)(=O)c2ccc(Cl)cc2)c(N2CCC3(CC2)OCCO3)s1` belongs -59.3%; to `Cc1cccc(NC(=O)c2cc([N+](=O)[O-])ccc2N2CCCCC2)n1`, -35.1%; to `Cc1ccc(S(=O)(=O)Nc2ccc3c(c2)nc(CN2CCCC2)n3C)cc1`, -46.5%.
For `O=C(COC(=O)/C=C/c1ccc(Cl)cc1Cl)Nc1cc(C(F)(F)F)ccc1N1CCOCC1` the value was 8.56%; for `O=C(CSc1nnnn1C1CCCC1)Nc1cccc(NC(=O)c2ccco2)c1`, -55.9%.
Consider `CCN(c1ccccc1)S(=O)(=O)c1ccc(C(=O)Nc2nccs2)cc1`, for which the “hERG current change (%, negative = inhibition) at 10uM” value is listed as 8.62%.
Consider `CC1(c2ccc(Cl)cc2)NC(=O)N(CC(=O)N2CCN(S(=O)(=O)c3ccccc3)CC2)C1=O` (stereo not shown), for which the “hERG current change (%, negative = inhibition) at 10uM” value is on record as -50%.
For `COc1cc(OC)c(C#N)c(S(=O)(=O)Cc2ccccc2)c1` the value was -3.9%; for `Cc1ccc(-c2nc(CS(=O)CC(=O)NCCN3CCCC3)c(C)o2)cc1` (stereo not shown), -5.74%.
For `O=C1c2ccccc2-c2c1cccc2C(=O)N1CCCCCC1`, the “hERG current change (%, negative = inhibition) at 10uM” value is recorded as 0.506%.
As to `COc1cccc(NC(=O)CN2C(=O)COc3ccc(S(=O)(=O)N4CCOCC4)cc32)c1`, the “hERG current change (%, negative = inhibition) at 10uM” value is 15.6%.
To `CCOc1ccccc1C1CC(=O)Nc2cc(OC)c(OC)cc21` (stereo not shown) belongs 13.2%; to `Cc1cccc(Sc2nc(-c3ccccc3)ncc2C(=O)O)c1`, 11.7%; to `O=c1oc2ccc(Cl)cc2cc1-c1ccccc1`, 22.4%.
Regarding `O=C(CN1CCN(S(=O)(=O)c2ccc(F)cc2)CC1)Nc1ccccc1F`, the “hERG current change (%, negative = inhibition) at 10uM” value is listed as -56.1%.
For `COc1ccc(-c2csc3nc(C)nc(N4CCCCC4)c23)cc1OC` the value was -7.85%.
